In PubChem BioAssay (NCI):
Where “and” joins values, the source holds several entries; their conditions need not be identical. Equal entries are not always repeated. This is part of a sample that, as a whole, favours compounds with a hit. Of some 83,000 tested, about 20% had one in any assay.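 Activity criterion: percent growth below 10, measured after cells in 96-well plates were exposed to a single compound concentration for 48 hours.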 Calls of active or inactive are those of the source.

These molecules were tested on MOLT-4 leukemia (assay: NCI-60 one-dose screen, 48 h (100 = growth as untreated, 0 = no growth, -100 = all killed)). Settings: 10 µM.
Method: Growth inhibition of the MOLT-4 human tumor cell line is measured as a screen for anti-cancer activity. Cells are grown in 96 well plates and exposed to the test compound for 48 hours. Compounds are tested at a single concentration, which is 10^-5 M for most compounds. The reported endpoint is percent growth (GI% or GIPRCNT), where numbers from 0 - 100% represent growth inhibition, and numbers from -100% - 0 represent cell death. For example, a value of 40 represents 60% growth inhibition. A value of 0 means no net growth occurred over the course of the experiment. A value of -40 indicates 40% of cells at the beginning of the experiment died by the end of the experiment. A value of -100 means all cells are dead at the end of the experiment.
NCI-60 Human Tumor Cell Lines Screen was performed using the standard one-dose NCI protocol, which is described in more detail at https://dtp.cancer.gov/discovery_development/nci-60/default.htm.
Compounds with GIPRCNT values below 10 were considered active. Activity score was based on GIPRCNT using the following formula: […]
Score is 0 for GIPRCNT values of 100 or above, 50 for GIPRCNT values of 0, and 100 for GIPRCNT values of -100.

Compound	growth
C[C@@H]1CCC/C=C/[C@H]2C[C@@H](O)C[C@@H]2[C@@H](O)/C=C/C(=O)O1	1.42% (active)
C/C=C\C(=O)O[C@@H]1CC2O[C@@H]3C=C(C)C(=O)C[C@]3(C)[C@]1(C)[C@]21CO1	-26.4% (active)
O=C(CCCc1ccc(N(CCCl)CCCl)cc1)OCc1ccccc1	76.7% (inactive)
C=C1[C@@H](C)C2[C@H](Cc3ccccc3)NC(=O)[C@]23[C@H](OC(C)=O)/C=C/[C@@](C)(O)C(=O)[C@@H](C)C/C=C/[C@H]3[C@@H]1O (stereo not given in full)	62.3% (inactive)
COc1cc(C)c(-c2ccc(OC)c(=O)cc2C)c(OC)c1OC	12.3% (inactive) and 102% (inactive)
CC(C)=CCc1c2c(c(O)c3c1O[C@]14C(=C[C@@H]5C[C@H]1C(C)(C)O[C@@]4(C/C=C(/C)C(=O)O)C5=O)C3=O)C=CC(C)(C)O2	-15.6% (active)
C/C=C/CC(C)C(O)[C@H](NC(=O)[C@@H]1CCCN1C(=O)C(C)(C)NC(=O)CCCCCCC)C(=O)N[C@@](C)(CC)C(=O)N[C@@H](CCC(N)=O)C(=O)N[C@H](CCC(N)=O)C(=O)NC(C)(C)C(=O)NC(C)(C)C(=O)N[C@@H](CCC(N)=O)C(=O)N[C@H](CC(C)C)C(=O)N[C@H](CO)CC(C)C (stereo not given in full)	101% (inactive) and -32.4% (active)
CC1=C2C(=C[C@@](C)(COC(=O)c3ccc(S(=O)(=O)F)cc3)[C@@H]2OC(=O)c2ccc(S(=O)(=O)F)cc2)C(=O)[C@](C)(O)C12CC2	23.4% (inactive)
C/C=C/CC(C)C(O)[C@H](NC(=O)[C@@H]1CCCN1C(=O)C(C)(C)NC(=O)CCCCCCCCC)C(=O)NC(C)(C)C(=O)N[C@@H](CCC(N)=O)C(=O)N[C@H](CCC(N)=O)C(=O)NC(C)(C)C(=O)NC(C)(C)C(=O)N[C@@H](CCC(N)=O)C(=O)N[C@H](CC(C)C)C(=O)N[C@H](CO)CC(C)C (stereo not given in full)	-48.2% (active) and -23.8% (active)
COc1cc2c(O[C@@H]3OC[C@H](OC(C)=O)[C@H](OC(C)=O)[C@H]3O)c3c(c(-c4ccc5c(c4)OCO5)c2cc1OC)C(=O)OC3	13.7% (inactive)
COc1cc2c(O[C@@H]3OC[C@H](O)[C@H](O)[C@H]3O)c3c(c(-c4ccc5c(c4)OCO5)c2cc1OC)C(=O)OC3	110% (inactive)
COC(=O)[C@H]1[C@@H](O)[C@@]2(O)c3c(OC)cc(OC)cc3O[C@@]2(c2ccc(OC)cc2)[C@@H]1c1ccccc1	2.37% (active)
CC1=C(CN(O)C(N)=O)C2=C(C)C3(CC3)[C@](C)(O)C(=O)C2=C1	76.2% (inactive)
CC(=O)O[C@@H]1C[C@H]2O[C@@H]3C=C(C)CC[C@]3(C)[C@]1(C)[C@]21CO1	-9.55% (active)
C/C=C/CC(C)C(O)[C@H](NC(=O)[C@@H]1CCCN1C(=O)C(C)(C)NC(=O)CCCCCCCCC)C(=O)N[C@@](C)(CC)C(=O)N[C@@H](CCC(N)=O)C(=O)N[C@H](CCC(N)=O)C(=O)NC(C)(C)C(=O)N[C@@](C)(CC)C(=O)N[C@@H](CCC(N)=O)C(=O)N[C@H](CC(C)C)C(=O)N[C@H](CO)CC(C)C (stereo not given in full)	101% (inactive) and -14.5% (active)
CN(CCF)/N=N/c1nc[nH]c1C(N)=O	18.7% (inactive)
CN1C(=O)[C@]23SSC1(C)C(=O)N2[C@H]1Nc2ccccc2C1([C@@]12c4ccccc4N[C@@H]1N1C(=O)C4(C)SS[C@]1(C(=O)N4C)[C@H]2O)[C@@H]3O (stereo not given in full)	-20.6% (active)
N#Cc1nc(-c2ccccc2)oc1N1CCC(S(=O)(=O)F)CC1	94.3% (inactive)
C[C@@H]1C[C@H]2C(=O)O[C@@H](C)C(NC(=O)[C@H](Cc3cc(F)cc(F)c3)NC(=O)Nc3ccc(OS(=O)(=O)F)cc3)C(=O)N3CCC[C@H]3C(=O)N3CCO[C@H](C)[C@H]3C(=O)N[C@@H](CO)C(=O)N2C1 (stereo not given in full)	43.8% (inactive)
CC1=C[C@H]2O[C@@H]3C[C@@H](O)[C@](C)([C@@]2(C)CC1)[C@@]31CO1	9.97% (active)

Compound	growth
CC1=C2C(=C[C@@](C)(COS(C)(=O)=O)[C@@H]2O)C(=O)[C@](C)(O)C12CC2	10.4% (inactive)
CC1=C2C(=C[C@@](C)(COC(=O)c3ccc(S(=O)(=O)F)cc3)[C@@H]2O)C(=O)[C@](C)(O)C12CC2	10.2% (inactive)
COc1cc2c(cc1OC)[C@@H]1N(CC2)C(=O)c2ccccc2[C@@]1(C)C(=O)O	108% (inactive)
C/C=C/CC(C)C(O)[C@H](NC(=O)[C@@H]1CCCN1C(=O)C(C)(C)NC(=O)CCCCCCCCC)C(=O)N[C@@](C)(CC)C(=O)N[C@@H](CCC(N)=O)C(=O)N[C@H](CCC(N)=O)C(=O)NC(C)(C)C(=O)NC(C)(C)C(=O)N[C@@H](CCC(N)=O)C(=O)N[C@H](CC(C)C)C(=O)N[C@H](CO)CC(C)C (stereo not given in full)	18.8% (inactive) and 54.7% (inactive)
CC1=C2C(=C[C@@](C)(C=O)[C@@H]2O)C(=O)[C@](C)(O)C12CC2	16.5% (inactive)
CC(C)(O)/C=C/C(=O)[C@](C)(O)[C@H]1[C@H](O)C[C@@]2(C)[C@H]3CC=C4[C@@H](C[C@H](O)C(=O)C4(C)C)[C@]3(C)C(=O)C[C@]12C	24.8% (inactive)
CC1=C(CCC=NNC(N)=O)C2=C(C)C3(CC3)[C@@](C)(O)C(=O)C2=C1	47.2% (inactive)
CC1=C2C(=O)[C@](C)(CO)C=C2C(=O)[C@](C)(O)C12CC2	27.3% (inactive)
COC1[C@@H]2C[C@H]3C(C)(C)O[C@@](C/C=C(/C)C(=O)O)(C2=O)[C@]32Oc3c(CC=C(C)C)c4c(c(O)c3C(=O)[C@H]12)C=CC(C)(C)O4 (stereo not given in full)	-8.14% (active)
CC1=C[C@H]2O[C@@H]3C[C@H]4OC(=O)/C=C\C=C\[C@H]([C@@H](C)O)OCC[C@@H](C)[C@H](O)C(=O)OC[C@@]2(CC1)[C@]4(C)[C@]31CO1	-19.2% (active)
CC(=O)O[C@@H]1[C@@H]2O[C@H]2[C@@](C)(O)C(=O)[C@@H](C)C/C=C/[C@H]2[C@@H]3O[C@]3(C)[C@@H](C)C3[C@H](Cc4ccccc4)NC(=O)[C@@]312 (stereo not given in full)	67.9% (inactive)
NC1CCc2cc(O)c(O)cc2C1 (stereo not given)	66% (inactive)
CC1=C[C@H]2O[C@@H]3C[C@H]4OC(=O)/C=C\C=C\[C@H]([C@@H](C)O)OCC/C(C)=C/C(=O)OC[C@@]2(CC1)[C@]4(C)[C@]31CO1	-18.5% (active)
Cc1ccc(CNc2nc3ccc(OC/C(=C/F)CN)cc3o2)cn1	99.8% (inactive)
CCC(C)[C@H]1C(=O)O[C@H](C(C)C)C(=O)N(C)[C@@H](C(C)C)C(=O)O[C@H](C(C)C)C(=O)N(C)[C@@H](C(C)C)C(=O)O[C@H](C(C)C)C(=O)N1C (stereo not given in full)	-13% (active)
COc1cccc2c1cc([N+](=O)[O-])c1c(C(=O)O)cc3c(c12)OCO3	99.6% (inactive)
CCCCCCCCCC(=O)N[C@@](C)(CC)C(=O)N1CCC[C@H]1C(=O)N[C@@H](CC(C)C)C(=O)N[C@@](C)(CC)C(=O)N[C@@H](CCC(N)=O)C(=O)N[C@H](CCC(N)=O)C(=O)NC(C)(C)C(=O)NC(C)(C)C(=O)N[C@@H](CCC(N)=O)C(=O)N[C@H](CC(C)C)C(=O)N[C@H](CO)CC(C)C	-50.5% (active) and -25.3% (active)
N#Cc1c(-n2c(Br)c(Br)c3cc(Br)ccc32)[nH]c2c(Br)cc(Br)cc12	2.02% (active)
CC1=C(CN(O)C(N)=O)C2=C(C)C3(CC3)[C@@](C)(O)C(=O)C2=C1	104% (inactive)
COc1cc(OC)c(S(=O)(=O)N(CCCl)CCCl)cc1C(=O)/C=C/c1ccc(Cl)cc1	58.8% (inactive)
